Assay outcomes (PubChem)
This is a sample that favours compounds with a hit; in the whole collection about 2.4% have one here.
D2 ag-1 = agonists of human D2 dopamine receptor | P14416 | HEK293 T-REx D2 cells, calcium flux agonist mode | activation, % at 2 µM | 340,000 tested, 0.53% active | AID 485358;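 active = activation over 3 SD above normal in the single-dose calcium agonist read, cut at about 30% in these data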; note: 0% is about no effect
Target sequence (P14416 whole entry, looked up): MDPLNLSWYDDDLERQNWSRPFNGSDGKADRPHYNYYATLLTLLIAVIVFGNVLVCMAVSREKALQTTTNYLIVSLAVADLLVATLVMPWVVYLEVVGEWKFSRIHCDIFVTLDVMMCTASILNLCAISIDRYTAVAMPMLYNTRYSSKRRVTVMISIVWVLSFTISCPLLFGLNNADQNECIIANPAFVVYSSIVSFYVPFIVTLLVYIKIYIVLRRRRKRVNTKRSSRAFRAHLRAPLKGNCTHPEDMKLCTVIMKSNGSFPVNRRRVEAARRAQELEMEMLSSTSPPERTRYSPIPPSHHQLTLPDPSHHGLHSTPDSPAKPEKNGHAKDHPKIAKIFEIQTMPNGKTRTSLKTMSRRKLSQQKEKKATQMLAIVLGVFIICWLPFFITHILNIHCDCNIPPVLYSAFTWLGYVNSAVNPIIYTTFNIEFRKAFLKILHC
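Tetracycline-induced HEK293 Trex cells with D2 receptor force-coupled to calcium signaling, plated overnight at 30 C and loaded with no-wash calcium dye. Calcium flux read kinetically for 180 s after compound addition; responses flag agonists.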
D2 PAM-1 = positive allosteric modulators of human D2 dopamine receptor. P14416. HEK293 T-REx D2, calcium flux, EC20 dopamine potentiation. potentiation, % at 10 µM. 340,000 tested, 0.34% active;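 active = potentiation over 3 SD above the plate norm, cut at about 30% in these data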; note: 0% is about no effect
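Using a no-wash calcium dye in inducible, force-coupled HEK293 Trex cells expressing D2, we tracked fluorescence each second for 180 s after compound, then for 180 s after EC20 dopamine to detect augmented signalling.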
D2 ag-2 = activates the human D2 dopamine receptor; P14416; AID 624465; activation, % (test concentration not listed); DiscoveRx PathHunter D2 beta-arrestin, luminescence, 90 min; 100% = 57 uM dopamine signal; 360,000 tested, 0.084% active; in the data active = activation above about 40%
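DiscoveRx PathHunter D2 beta-arrestin cells (2,100/well) attached overnight, then compound-stimulated 90 min at 37 C in HBSS/10 mM HEPES/0.1% Tween-20 buffer; beta-galactosidase complementation read by luminescence after 1 h at ambient temperature. Dopamine 57 uM final (EC100) as control.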
D2 antag = antagonizes the human D2 dopamine receptor. 340,000 tested, 2% active. HEK293 TREx D2 cells, calcium flux, dopamine EC80. inhibition, % at 10 µM. AID 485344. P14416; in the data active = inhibition above about 30%; inactive = below that, where a call was filed; note: 0% is about no effect
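Inhibition of EC80 dopamine-driven calcium flux, recorded kinetically, defines activity here; cells are a tetracycline-induced HEK293 T-REx line expressing force-coupled D2.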
D2 PAM-2 = human D2 receptor positive allosteric modulation; P14416; DiscoveRx D2 beta-arrestin cells, luminescence, 90 min; 100% = 57 uM dopamine signal; 360,000 tested, 0.23% active; potentiation, % (concentration not given with the values); in the data active = potentiation above about 50%
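PathHunter D2 cells, attached overnight at 37 deg C, received compound in DMSO plus dopamine at EC20 (50 nM final) for 90 min at 37 deg C. Beta-arrestin recruitment was read as luminescence after 1 h with detection reagent at ambient temperature.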
* = called active by the depositor; ? = inconclusive; · = no result given; ! = a repeat was not active.

SMILES	D2 ag-1	D2 PAM-1	D2 ag-2	D2 antag	D2 PAM-2
CCCCN(C)CCNC(=O)C1CCN(c2nc3ccc(CC)cc3s2)CC1	2.3	-4.6	·	·	·
O=C(CSc1nc(-c2ccccc2)nc2c1Cc1ccccc1O2)N1CCCCC1	-0.4	14.6	·	·	·
O=C(O)c1n[nH]c2c1CCCC2	-0.5	13.9	-2.8	56.9*	-2.3
CCn1nnc(NC(=O)c2ccc([N+](=O)[O-])o2)n1	-0.4	9.6	4.1	-25.5	13.7
C#CCNC(=O)/C=C/c1ccc(C)cc1	0.0	4.4	-1.8	39.7*	-13.1
O=C(CC1SC(N2CCCCC2)=NC1=O)Nc1cccc(C(F)(F)F)c1 (centres undefined)	-1.3	-29.3	2.2	78.8*	-44.3
N#C/C(=C\c1coc2ccc(O)cc2c1=O)C(=O)Nc1nc2ccccc2s1	59.1*	-0.6	8.4	-7.8	0.2
Cc1cccc(C)c1N1C(=O)CC(N(O)c2ccccc2)C1=O (centres undefined)	-0.8	-5.0	6.7	-18.6	51.1*
O=C(CSc1nccn1-c1ccc(F)cc1)Nc1ccc(OC(F)(F)F)cc1	1.1	-15.6	·	·	·
CN(C)c1nc(Oc2ccc(=O)[nH]n2)nc(N2CCCCC2)n1	0.2	-19.2	-0.5	31.2*	-5.6
Cn1c(=O)c2c(nc(SCC(=O)Nc3ccccc3F)n2Cc2ccccc2F)n(C)c1=O	1.2	-13.9	·	·	·
Cc1ccc(NCc2ccccc2O)cc1	0.5	-6.4	0.7	-17.5	-16.4
CCCCNc1nc2ccccc2n1CC(=O)N1CCc2ccccc2C1	-0.1	-24.4	-5.7	52.9*	-26.7
Cc1cc(C(=O)OC(C)C(=O)Nc2nc(-c3ccccc3)cs2)c(C)o1 (centres undefined)	-0.8	27.8	-0.7	-8.3	2.6
CN(C(=S)Nc1cccnc1)c1ccc(O)cc1	·	·	11.2	·	63.6*
CCCCC(=O)N1CCc2cc(OC)c(OC)cc2C1COc1ccc(OC)cc1 (centres undefined)	-0.6	5.0	·	·	·
CC(C)[C@H](NC(N)=O)C(=O)NCCc1ccc(Cl)cc1	0.4	-2.3	-4.0	-3.8	-3.0
Cc1onc(-c2c(Cl)cccc2Cl)c1C(=O)NCCCN1CCOCC1	0.3	-22.2	-2.7	43.5*	2.8
COCCCNS(=O)(=O)c1ccc2c(c1)OCCO2	-0.2	2.9	-1.9	34.4*	-4.9
CC(=O)NC1CC2CCC(C1)N2Cc1ccc(C)cc1 (centres undefined)	0.7	-19.5	1.6	50.9*	-40.7
Cn1c(CN2CCCCC2)nc2cc(NC(=O)c3cccc(Br)c3)ccc21	-0.7	-7.0	-2.2	9.0	-6.0
COc1cccc(-c2onc3ccc(C4(C)OCCO4)cc23)c1	0.6	3.4	?	0.3	25.3
CCc1ccccc1NC(=S)NC1CC2CCC(C1)N2Cc1ccc(F)cc1 (centres undefined)	1.4	-28.1	-0.4	78.3*	-6.0
Cc1cccc(NS(=O)(=O)Cc2ccccc2)n1	-0.2	-5.8	-1.0	-30.3	-2.0
CC(C)N(C(=O)COC(=O)[C@@H]1CC(O)CN1S(=O)(=O)c1ccc(C(C)(C)C)cc1)C(C)C (some centres undefined)	1.8	-6.7	-2.4	37.8*	-6.4
SMILES	D2 ag-1	D2 PAM-1	D2 ag-2	D2 antag	D2 PAM-2
COCCCN(C(=S)Nc1cccc(Cl)c1)C(C)c1ccncc1 (centres undefined)	0.7	-0.4	-1.4	30.3*	-9.6
CCn1cc(S(=O)(=O)c2ccccc2)c(=O)c2cc(F)c(N3CCCCCC3)cc21	0.2	-1.9	·	·	·
CCCn1c(SCC(=O)c2ccc3c(c2)OCCO3)nc2c1c(=O)n(C)c(=O)n2C	0.9	21.2	-0.4	30.9*	1.8
Cc1cc(OC(=O)c2ccco2)c(Sc2ccccc2[N+](=O)[O-])c(=O)o1	0.9	2.9	-4.7	33.8*	-9.5
O=C(Nc1ccc(C(=O)NCCCN2CCCCC2)cc1)C1=CSCCO1	·	·	2.1	·	-10.4
FC(F)(F)c1cccc(N2CCN(Cc3nnc(-c4ccc5c(c4)OCO5)o3)CC2)c1	-0.2	-16.3	·	·	·
Cc1cc(C)cc(NC(=O)CCCn2nc(C)c3c(C)n(-c4ccccc4)nc3c2=O)c1	1.1	33.2*!	-5.5	-19.0	-11.3
COC(=O)c1c(Oc2ccc(C(C)=O)cc2)nnc(-c2ccccc2)c1-c1ccccc1	-0.3	5.5	·	·	·
O=C(c1ccco1)N1CCN(C(=S)Nc2ccc(F)cc2)CC1	0.1	5.9	-1.4	6.1	-5.3
Cc1cc(C)c(NC(=O)CSc2nc3c([nH]c4ccccc43)c(=O)n2C)c(C)c1	1.1	-5.5	·	·	·
CC1CCN(CCn2c(=S)[nH]c3ccccc3c2=O)CC1	-0.3	-11.8	5.2	30.6*	-25.1
Cc1ccc(-c2cc(C(F)F)nc(NCc3cccs3)n2)cc1	1.3	3.4	-3.5	11.0	-5.0
Cc1ccc(/C=C/c2onc(C)c2S(=O)(=O)N2CCC(C(=O)NCc3ccc(N(C)C)cc3)CC2)cc1	·	-1.0	·	·	·
CN(C)C1(CNC(=O)c2cccc(S(=O)(=O)NCc3ccccc3)c2)CCCCC1	-0.3	2.7	-5.7	44.5*	-6.2
COc1ccc(-c2cn3c(n2)sc2cc(C(=O)NC4CCCc5ccccc54)ccc23)cc1 (centres undefined)	2.5	-2.7	·	·	·
COc1ccccc1CNC(=O)CCc1c(C)c2cc3c(C)c(C)oc3cc2oc1=O	-1.5	17.0	·	·	·
CC(C)(C)c1ccc(-c2nnc(-c3ccccc3NC(=O)c3cccc(C(F)(F)F)c3)o2)cc1	-0.3	15.4	·	·	·
Cn1c(=O)c2c(-c3ccccc3)n3c4ccccc4nc(-c4ccccc4)c3c2n(C)c1=O	·	-5.5	·	·	·
Cc1ccc([N+](=O)[O-])cc1NC(=O)CN(C1CCCCC1)S(=O)(=O)c1ccc(Cl)cc1	0.0	-17.8	-1.2	52.7*	-37.2
CC(=O)N1CCCc2cc(S(=O)(=O)N3CCCC(C(=O)Nc4cccc(Cl)c4C)C3)ccc21 (centres undefined)	0.6	11.4	·	·	·
CCOCCCn1c(=N)c(C(=O)NCc2cccnc2)cc2c(=O)n3cc(C)ccc3nc21	0.0	-5.7	·	·	·
Cc1ccc2c(c1)cc(CN(Cc1ccco1)C(=O)COc1ccccc1)c1nnnn12	2.0	-1.2	-0.9	23.5	-17.1
CCCn1c(NCc2ccccc2C)nc2ccccc21	2.2	-20.0	·	·	·
Cc1ccc(-c2ccc(=O)n(CCC(=O)NCCc3ccccc3)n2)cc1	·	-3.9	·	·	·
